# Source: PubChem BioAssay (NCI)
# About 83,000 compounds went through this panel and 20% of them were active in at least one assay; those are over-represented in the sample as a whole.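 Cells were grown in 96-well plates and exposed to the test compound at a single concentration for 48 hours; results are reported as percent growth, with values below 10 considered active.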 Active and inactive are the calls of the source.
# System: SK-MEL-28 melanoma
# Experiment: NCI-60 one-dose screen, 48 h (100 = growth as untreated, 0 = no growth, -100 = all killed)
# Settings: 10 µM
row,SMILES,growth
1,COc1cccc(O)c1O,74.1% (inactive)
2,CC(=O)/C(Cc1ccccc1)=N/O,110% (inactive)
3,C=CCNC(=O)c1ccc(OC)cc1,144% (inactive)
4,C/C(=N/NC(N)=O)c1ccco1,117% (inactive)
5,COCCOC(=O)c1ccc(C(C)C)cc1,110% (inactive)
6,C[N+](C)=c1ccc2nc3c(cc(Nc4ccccc4)c4ccccc43)oc-2c1,23.5% (inactive)
7,Cc1cccc(CO)c1,109% (inactive)
8,Nc1nc(N)c(N=Nc2ccc(C(=O)O)cc2)c(N)n1,103% (inactive)
9,COCCOCCCl,114% (inactive)
10,Nc1ncnc2[nH]ncc12,28.5% (inactive)
11,O=[N+]([O-])c1ccc(-c2ncc(-c3ccc(Br)cc3)o2)cc1,114% (inactive)
12,CCOC(=O)CSc1c([N+](=O)[O-])ncn1C,92.6% (inactive)
13,CC(C)(O)C#CC#CC(C)(C)O,99.4% (inactive)
14,COc1cc(C2NC(=O)C(C#N)=C(Nc3cccc(C)c3)S2)ccc1O (stereo unspecified),103% (inactive)
15,CCOC(=O)Nc1nn[nH]n1,115% (inactive)
16,O=C(NN=C1CCCCC1)C(=O)NN=C1CCCCC1,100% (inactive)
17,O=C(CCl)Nc1ccc2c(c1)C(=O)c1ccc(NC(=O)CCl)cc1C2=O,-40.6% (active)
18,CCCCOC(=O)c1ccc(C(C)C)cc1,111% (inactive)
19,O=C(NC1CCCCC1)OCc1c(COC(=O)NC2CCCCC2)c(-c2ccc(Cl)c(Cl)c2)n2c1CCC2,75.6% (inactive)

row,SMILES,growth
1,N#CCCN(CCCN1CCOCC1)CN1C(=O)c2ccccc2C1=O,101% (inactive)
2,Cc1ccccc1N=C(c1ccccc1)C1C(=O)c2ccccc2C1=O,89.4% (inactive)
3,O=c1[nH]cc(Cl)cc1O,105% (inactive)
4,CC(C)OC(C(=O)O)c1ccccc1 (stereo unspecified),102% (inactive)
5,CCCOC(=O)C(O)c1ccccc1 (stereo unspecified),116% (inactive)
6,COc1ccccc1NC(=O)c1cc2cc(Br)ccc2cc1O,34.6% (inactive)
7,OCCN1CCOCC1,105% (inactive)
8,OCC1OC(OC2C(O)C(CO)OC2(CO)OC2OC(CO)C(O)C(O)C2O)C(O)C(O)C1O (stereo unspecified),106% (inactive)
9,Cc1ccc(Cl)cc1NC(=O)N(C)CCO,145% (inactive)
10,CCOC(=O)C(O)C(O)C(=O)OCC (stereo unspecified),106% (inactive)
11,O=c1cc(-c2ccccc2)nc2cc(-c3ccco3)[nH]n12,88.6% (inactive)
12,S=c1[nH]ccn1-c1ccccc1Cl,101% (inactive)
13,C[N+](C)(C)C(=O)c1ccccc1,116% (inactive)
14,CCc1ccc(/C(C#N)=C/C=C/c2ccccc2)cc1,51.8% (inactive)
15,O=C(O)c1ccnc(Br)c1,111% (inactive)
16,S=c1nn[nH]c2ccccc12,126% (inactive)
17,O=[N+]([O-])c1ccc(CO)cc1,112% (inactive)
18,O=C1C=C(O)C(=O)C=C1O,114% (inactive)
19,C#Cc1cccc(NC(=O)c2ccc(Cl)cc2Cl)c1,102% (inactive)

# System: SK-MEL-2 melanoma
# Experiment: as above
# Settings: 10 µM
row,SMILES,growth
1,COc1cccc(O)c1O,72.4% (inactive)
2,CC(=O)/C(Cc1ccccc1)=N/O,99.7% (inactive)
3,C=CCNC(=O)c1ccc(OC)cc1,97.6% (inactive)
4,C/C(=N/NC(N)=O)c1ccco1,108% (inactive)
5,COCCOC(=O)c1ccc(C(C)C)cc1,96.9% (inactive)
6,C[N+](C)=c1ccc2nc3c(cc(Nc4ccccc4)c4ccccc43)oc-2c1,10.9% (inactive)
7,Cc1cccc(CO)c1,110% (inactive)
8,Nc1nc(N)c(N=Nc2ccc(C(=O)O)cc2)c(N)n1,97.1% (inactive)
9,COCCOCCCl,109% (inactive)
10,Nc1ncnc2[nH]ncc12,-14.1% (active)
11,O=[N+]([O-])c1ccc(-c2ncc(-c3ccc(Br)cc3)o2)cc1,99.1% (inactive)
12,CCOC(=O)CSc1c([N+](=O)[O-])ncn1C,95.4% (inactive)
13,CC(C)(O)C#CC#CC(C)(C)O,103% (inactive)
14,COc1cc(C2NC(=O)C(C#N)=C(Nc3cccc(C)c3)S2)ccc1O (stereo unspecified),123% (inactive)
15,CCOC(=O)Nc1nn[nH]n1,109% (inactive)
16,O=C(NN=C1CCCCC1)C(=O)NN=C1CCCCC1,91.2% (inactive)
17,O=C(CCl)Nc1ccc2c(c1)C(=O)c1ccc(NC(=O)CCl)cc1C2=O,-38.8% (active)
18,CCCCOC(=O)c1ccc(C(C)C)cc1,99.7% (inactive)
19,O=C(NC1CCCCC1)OCc1c(COC(=O)NC2CCCCC2)c(-c2ccc(Cl)c(Cl)c2)n2c1CCC2,-9.91% (active)

row,SMILES,growth
1,N#CCCN(CCCN1CCOCC1)CN1C(=O)c2ccccc2C1=O,118% (inactive)
2,Cc1ccccc1N=C(c1ccccc1)C1C(=O)c2ccccc2C1=O,59.9% (inactive)
3,O=c1[nH]cc(Cl)cc1O,89% (inactive)
4,CC(C)OC(C(=O)O)c1ccccc1 (stereo unspecified),110% (inactive)
5,CCCOC(=O)C(O)c1ccccc1 (stereo unspecified),106% (inactive)
6,COc1ccccc1NC(=O)c1cc2cc(Br)ccc2cc1O,-31.5% (active)
7,OCCN1CCOCC1,107% (inactive)
8,OCC1OC(OC2C(O)C(CO)OC2(CO)OC2OC(CO)C(O)C(O)C2O)C(O)C(O)C1O (stereo unspecified),106% (inactive)
9,Cc1ccc(Cl)cc1NC(=O)N(C)CCO,97.4% (inactive)
10,CCOC(=O)C(O)C(O)C(=O)OCC (stereo unspecified),103% (inactive)
11,O=c1cc(-c2ccccc2)nc2cc(-c3ccco3)[nH]n12,102% (inactive)
12,S=c1[nH]ccn1-c1ccccc1Cl,118% (inactive)
13,C[N+](C)(C)C(=O)c1ccccc1,98.6% (inactive)
14,CCc1ccc(/C(C#N)=C/C=C/c2ccccc2)cc1,-12.2% (active)
15,O=C(O)c1ccnc(Br)c1,105% (inactive)
16,S=c1nn[nH]c2ccccc12,102% (inactive)
17,O=[N+]([O-])c1ccc(CO)cc1,118% (inactive)
18,O=C1C=C(O)C(=O)C=C1O,107% (inactive)
19,C#Cc1cccc(NC(=O)c2ccc(Cl)cc2Cl)c1,98.6% (inactive)
